Assay results published in PubChem BioAssay (Tox21).
Results filed as inconclusive are left out. Calls of active or inactive are those of the source. Unless noted, calls follow the shape of the full dose curve.

How the values were obtained:
[1] = Nuclear factor erythroid 2-related factor 2/antioxidant responsive element (Nrf2/ARE) small molecule agonists: qHTS cell viability counter screen in human keratinocytes (AID 1919968; active = well fitted curve in the direction sought with a large enough effect in the repeat runs; an effect the other way counts as inactive or inconclusive; also: nearly all actives have a fitted effect of over 55% in size; also: potency is read from the fitted curve at half-maximal effect)
Summary of the method: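 KeratinoSens cells (HaCaT keratinocytes stably carrying an ARE-luciferase reporter) were seeded at 1,500 cells/well and rested 5 h at 37 C/5% CO2. They were then exposed to compounds in DMSO for 23 h. Viability was read by CellTiter-Fluor fluorescence after 1 h.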

[2] = Nuclear factor erythroid 2-related factor 2/antioxidant responsive element (Nrf2/ARE) small molecule agonists: luciferase reporter gene qHTS assay in human keratinocytes (AID 1919969); also: nearly all actives have a fitted effect of over 35% in size; also: potency is read from the fitted curve at half-maximal effect
[3] = target: Gonadotropin-releasing hormone receptor (Homo sapiens) (UniProt P30968); assay: Human gonadotropin-releasing hormone receptor (GnRHR) small molecule agonists, calcium flux assay in GnRHR-HEK293 cells (AID 1920063); also: nearly all actives have a fitted effect of over 35% in size
Sequence of Gonadotropin-releasing hormone receptor (Homo sapiens) (P30968 whole entry, looked up): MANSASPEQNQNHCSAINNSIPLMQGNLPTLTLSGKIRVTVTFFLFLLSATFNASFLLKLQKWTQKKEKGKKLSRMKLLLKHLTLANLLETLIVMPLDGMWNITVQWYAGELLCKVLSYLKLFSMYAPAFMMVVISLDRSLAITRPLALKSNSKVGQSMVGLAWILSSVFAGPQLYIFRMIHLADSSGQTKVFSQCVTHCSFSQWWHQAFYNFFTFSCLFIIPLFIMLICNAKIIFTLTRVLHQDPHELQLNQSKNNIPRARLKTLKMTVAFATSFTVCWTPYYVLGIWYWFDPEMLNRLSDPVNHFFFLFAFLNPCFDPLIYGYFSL
Summary of the method: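 HEK293 cells stably expressing human GnRHR were plated 18 h at 37 °C, loaded with calcium dye 1 h at 37 °C, then given compound in agonist mode; fluorescence (Ex/Em 480/540) read kinetically for 3 min at 1 s intervals.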

[4] = target: KiSS-1 receptor (Homo sapiens) (UniProt Q969F8); assay: Human kisspeptin (KISS1R) small molecule agonists, calcium flux assay in KISS1R-HEK293 cells (AID 1920064; active = well fitted curve in the direction sought with a large enough effect in the repeat runs; an effect the other way counts as inactive or inconclusive)
Sequence of KiSS-1 receptor (Homo sapiens) (Q969F8 whole entry, looked up): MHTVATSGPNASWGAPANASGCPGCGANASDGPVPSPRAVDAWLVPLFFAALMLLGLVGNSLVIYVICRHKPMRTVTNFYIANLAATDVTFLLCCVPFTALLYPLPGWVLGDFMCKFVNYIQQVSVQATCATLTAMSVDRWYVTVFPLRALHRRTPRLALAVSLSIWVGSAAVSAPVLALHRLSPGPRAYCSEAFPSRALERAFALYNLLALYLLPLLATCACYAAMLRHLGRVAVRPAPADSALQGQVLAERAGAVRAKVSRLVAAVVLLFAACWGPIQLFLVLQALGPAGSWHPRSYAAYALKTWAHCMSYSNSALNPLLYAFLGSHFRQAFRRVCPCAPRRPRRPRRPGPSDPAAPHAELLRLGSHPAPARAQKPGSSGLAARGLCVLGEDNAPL
Summary of the method: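 HEK293 cells stably expressing human KISS1R were plated 18 h at 37 °C, loaded with calcium dye for 1 h at 37 °C, then given compound by pin tool. Fluorescence (Ex/Em 480/540) was read kinetically for 3 min.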

[5] = G protein-coupled receptor (GPCR) small molecule agonists, calcium flux assay: HEK293 wild type cell line counter screen (AID 1920065)
Summary of the method: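 Cells were plated and cultured 18 h at 37 C/5% CO2, then loaded with calcium dye for 1 h at 37 C. Compounds in DMSO were pin-transferred in agonist mode, and fluorescence (Ex/Em 480/540) was read kinetically for 3 min at 1 s intervals.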

[6] = p53 small molecule agonists, cell-based qHTS assay with human liver microsomes (AID 1963577)
Summary of the method: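 p53RE-bla reporter cells were pre-incubated 5 h at 37 C, then treated with compounds plus human liver microsomes (0.5 mg/mL final) and NADPH (0.5 mg/mL final) for 16 h at 37 C. Beta-lactamase activity was read by LiveBLAzer fluorescence after 2 h at room temperature.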

[7] = p53 small molecule agonists, cell-based qHTS assay with rat liver microsomes (AID 1963578)
Summary of the method: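 p53RE-bla cells were exposed to compounds together with rat liver microsomes (0.5 mg/mL final) and NADPH (0.5 mg/mL final) for 16 h at 37 C, then read by LiveBLAzer beta-lactamase fluorescence after 2 h at room temperature.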

[8] = p53 small molecule agonists, cell-based qHTS assay with rat liver microsomes: qHTS cell viability counter screen (AID 1963580); also: nearly all actives have a fitted effect of over 45% in size
Summary of the method: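 p53RE-bla HCT-116 cells were exposed 16 h at 37 C to compounds with rat liver microsomes (0.5 mg/mL) and NADPH (0.5 mg/mL). Viability was measured in the same wells as ATP content by CellTiter-Glo luminescence.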

[9] = p53 small molecule agonists, cell-based qHTS assay (AID 1963582; active = well fitted activation curve with a large enough effect in the signal ratio in the repeat runs, not every such curve was filed as active; the % refers to the signal ratio)
Summary of the method: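 p53RE-bla beta-lactamase reporter cells rested 5 h at 37 C/5% CO2, then received compounds in DMSO by pin transfer and were incubated 16 h at 37 C. LiveBLAzer B/G FRET substrate was loaded for 2 h at room temperature before fluorescence reading.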

[10] = target: 5-hydroxytryptamine receptor 2A (Homo sapiens) (UniProt P28223); assay: 5-hydroxytryptamine receptor 2A (HTR2A) small molecule antagonists, cell-based qHTS assay (AID 1963586); also: nearly all actives have a fitted effect of over 45% in size
Sequence of 5-hydroxytryptamine receptor 2A (Homo sapiens) (P28223 whole entry, looked up): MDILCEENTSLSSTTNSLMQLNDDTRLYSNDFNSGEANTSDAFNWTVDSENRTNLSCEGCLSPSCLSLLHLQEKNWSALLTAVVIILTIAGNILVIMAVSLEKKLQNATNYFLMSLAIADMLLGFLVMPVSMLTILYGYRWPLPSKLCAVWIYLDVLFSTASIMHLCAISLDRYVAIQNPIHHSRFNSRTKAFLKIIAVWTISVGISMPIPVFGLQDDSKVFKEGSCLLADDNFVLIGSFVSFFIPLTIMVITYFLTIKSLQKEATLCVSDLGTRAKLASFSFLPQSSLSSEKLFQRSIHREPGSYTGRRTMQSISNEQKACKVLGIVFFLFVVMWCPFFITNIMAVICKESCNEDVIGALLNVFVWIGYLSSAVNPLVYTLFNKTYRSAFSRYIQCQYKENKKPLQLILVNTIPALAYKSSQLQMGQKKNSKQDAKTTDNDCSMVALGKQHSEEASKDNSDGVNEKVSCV
Summary of the method: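 Antagonist-mode intracellular calcium assay: DOI (4 nM) added after 5 min compound pre-incubation at room temperature to dye-loaded HTR2A-CHO cells. Fluorescence followed for 3 min, sampled every second.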

[11] = target: 5-hydroxytryptamine receptor 2A (Homo sapiens) (UniProt P28223); assay: 5-hydroxytryptamine receptor 2A (HTR2A) small molecule agonists, cell-based qHTS assay (AID 1963587); also: nearly all actives have a fitted effect of over 30% in size
Summary of the method: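 CHO cells stably expressing human HTR2A, plated 18 h, loaded with calcium dye 1 h at 37 C. Agonist mode: compounds added and intracellular calcium fluorescence recorded kinetically for 2 min at 1 sec intervals.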

[12] = target: Muscarinic acetylcholine receptor M1 (Homo sapiens) (UniProt P11229); assay: Cholinergic receptor muscarinic 1 (CHRM1) small molecule antagonists, cell-based qHTS assay (AID 1963588); also: nearly all actives have a fitted effect of over 40% in size
Sequence of Muscarinic acetylcholine receptor M1 (Homo sapiens) (P11229 whole entry, looked up): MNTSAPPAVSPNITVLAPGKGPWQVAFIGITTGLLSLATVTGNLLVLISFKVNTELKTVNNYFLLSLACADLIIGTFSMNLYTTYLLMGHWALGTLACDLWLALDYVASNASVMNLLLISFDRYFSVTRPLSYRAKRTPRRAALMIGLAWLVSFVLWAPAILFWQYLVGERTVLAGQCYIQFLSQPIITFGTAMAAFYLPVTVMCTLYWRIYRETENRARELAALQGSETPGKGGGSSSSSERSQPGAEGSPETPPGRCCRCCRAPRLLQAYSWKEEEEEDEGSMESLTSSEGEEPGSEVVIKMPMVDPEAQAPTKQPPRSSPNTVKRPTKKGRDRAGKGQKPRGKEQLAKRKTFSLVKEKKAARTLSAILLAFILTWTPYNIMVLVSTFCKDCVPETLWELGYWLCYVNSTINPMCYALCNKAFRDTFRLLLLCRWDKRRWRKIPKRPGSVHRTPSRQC
Summary of the method: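 CHRM1-CHO calcium-flux assay, antagonist mode. Cells were seeded 18 h, dye-loaded 1 h at 37 C and given compound for 5 min at RT, then acetylcholine was added at 50nM. FDSS fluorescence was read 3 min; 15 concentrations, three runs.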

[13] = target: Muscarinic acetylcholine receptor M1 (Homo sapiens) (UniProt P11229); assay: Cholinergic receptor muscarinic 1 (CHRM1) small molecule agonists, cell-based qHTS assay (AID 1963589); also: nearly all actives have a fitted effect of over 35% in size
Summary of the method: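 CHO cells stably expressing human CHRM1, seeded 18 h at 37 C/5% CO2, dye-loaded 1 h at 37 C, then given compound in agonist mode; intracellular calcium fluorescence read kinetically at 1 s intervals. Fifteen concentrations, three independent runs.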

[14] = cAMP Responsive Elements (CRE) small molecule agonists, cell-based qHTS assay (AID 1963590)
Summary of the method: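 CRE-bla HEK 293T cells in DMEM with 10% dialyzed FBS, NEAA, pyruvate and 25 mM HEPES were plated 18 h at 37 C/5% CO2, then exposed to compounds in DMSO for 3 h before LiveBLAzer B/G FRET substrate addition.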

[15] = cAMP Responsive Elements (CRE) small molecule antagonists, cell-based qHTS assay (AID 1963591; active = well fitted inhibition curve with a large enough effect in the signal ratio in the repeat runs, not every such curve was filed as active; the % refers to the signal ratio; also: potency is read from the fitted curve at half-maximal effect)
Summary of the method: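 CRE-bla HEK293T cells were plated 18 h at 37 °C/5% CO2, pinned with compound in DMSO, then stimulated with NKH477 at 0.25 uM final for 3 h. LiveBLAzer B/G FRET substrate was added and plates incubated 2 h at room temperature.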

[16] = target: Beta-2 adrenergic receptor (Homo sapiens) (UniProt P07550); assay: Adrenergic beta2 receptor (ADRB2) small molecule antagonists, cell-based qHTS assay (AID 1963592); also: series mostly up to about 92 µM; nearly all actives have a fitted effect of over 50% in size
Sequence of Beta-2 adrenergic receptor (Homo sapiens) (P07550 whole entry, looked up): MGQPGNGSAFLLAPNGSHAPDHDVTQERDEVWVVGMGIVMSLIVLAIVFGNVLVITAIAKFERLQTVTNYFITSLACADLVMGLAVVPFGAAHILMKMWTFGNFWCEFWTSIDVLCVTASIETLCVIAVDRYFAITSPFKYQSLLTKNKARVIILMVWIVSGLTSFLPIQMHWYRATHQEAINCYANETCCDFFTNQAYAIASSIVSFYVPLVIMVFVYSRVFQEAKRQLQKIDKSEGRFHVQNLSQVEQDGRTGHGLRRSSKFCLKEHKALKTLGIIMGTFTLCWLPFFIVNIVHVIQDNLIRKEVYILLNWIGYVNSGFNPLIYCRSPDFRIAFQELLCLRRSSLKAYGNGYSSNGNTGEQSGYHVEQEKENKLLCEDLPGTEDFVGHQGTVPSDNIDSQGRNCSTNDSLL
Summary of the method: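 Cells (CHO, stable ADRB2 overexpression) incubated 18-20hr at 37C; compounds added from DMSO; agonist mix (1nM isoproterenol, 100uM IBMX, 25uM Ro-20-1724) added; 0.5hr RT; d2-cAMP and anti-cAMP-cryptate added; 1hr RT; 665/615 nm read.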

[17] = target: D(2) dopamine receptor (Homo sapiens) (UniProt P14416); assay: Dopamine D2 receptor (DRD2) small molecule agonists, cell-based qHTS assay (AID 1963594); also: nearly all actives have a fitted effect of over 35% in size
Sequence of D(2) dopamine receptor (Homo sapiens) (P14416 whole entry, looked up): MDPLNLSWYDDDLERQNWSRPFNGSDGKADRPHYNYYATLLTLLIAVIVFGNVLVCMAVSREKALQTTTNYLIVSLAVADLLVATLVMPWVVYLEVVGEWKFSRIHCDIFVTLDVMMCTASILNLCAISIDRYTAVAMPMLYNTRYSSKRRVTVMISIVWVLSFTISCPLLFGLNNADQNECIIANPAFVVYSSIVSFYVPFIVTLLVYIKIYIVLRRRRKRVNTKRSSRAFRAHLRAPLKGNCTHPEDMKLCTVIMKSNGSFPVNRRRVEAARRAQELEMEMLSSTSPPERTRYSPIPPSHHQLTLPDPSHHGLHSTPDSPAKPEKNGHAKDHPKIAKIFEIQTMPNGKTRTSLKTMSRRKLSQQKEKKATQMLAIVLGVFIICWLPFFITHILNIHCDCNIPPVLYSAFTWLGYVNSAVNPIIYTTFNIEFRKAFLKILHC
Summary of the method: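 HEK293 cells stably expressing human DRD2, pre-treated with PDE inhibitor Ro20-1724 (0.1 mM final) and compound 10 min at room temperature, then stimulated with NKH477 (200nM […]) for 30 min. cAMP read by HTRF (665/620 nm).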

[18] = target: D(2) dopamine receptor (Homo sapiens) (UniProt P14416); assay: Dopamine D2 receptor (DRD2) small molecule antagonists, cell-based qHTS assay (AID 1963595; active = well fitted inhibition curve with a large enough effect in the signal ratio in the repeat runs, with a control signal flat; the % refers to the signal ratio)
Summary of the method: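 DRD2-HEK293; 0.1 mM Ro20-1724; cpd 10 min RT; NKH477 200 nM + quinpirole 12 nM, 30 min RT; HTRF cAMP (cAMP-d2/anti-cAMP cryptate), 665/620 nm ratio after 1 h.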

[19] = p53 small molecule agonists, cell-based qHTS assay: qHTS cell viability counter screen (AID 1963581); also: nearly all actives have a fitted effect of over 45% in size
Summary of the method: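 p53RE-bla HCT-116 cells were exposed to compounds for 16 h at 37 C; after the beta-lactamase FRET read in the same wells, CellTiter-Glo was added and luminescence (intracellular ATP) read after 30 min at room temperature.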

[20] = p53 small molecule agonists, cell-based qHTS assay with human liver microsomes: qHTS cell viability counter screen (AID 1963579); also: nearly all actives have a fitted effect of over 45% in size; also: potency is read from the fitted curve at half-maximal effect
Summary of the method: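 p53RE-bla cells (4,000/well) were pre-incubated 5 h at 37 C, then given compounds in DMSO plus human liver microsomes (0.5 mg/mL final) and NADPH (0.5 mg/mL final) for 16 h at 37 C. Viability was read by CellTiter-Glo luminescence.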

Measured: Potency

C1=CCC(c2ccccc2)CC1 (stereo not drawn)
not listed: [19] | [20]
inactive: all other assays above

CC(=O)Nc1ccc(OCC(O)CNC(C)C)cc1 (stereo not drawn)
not listed: [10] | [16] | [20]
inactive: all other assays above

COc1cnc(NS(=O)(=O)c2ccc(N)cc2)nc1
not listed: [19] | [20]
inactive: all other assays above

CCCCCCCCCCCCCCC1CO1 (stereo not drawn)
not listed: [9] | [12] | [14] | [20]
inactive: all other assays above

C=CC(=O)OCCCCCCCCCC
not listed: [8] | [18] | [20]
inactive: all other assays above

CC(N)CCCC(C)(C)O (stereo not drawn)
not listed: [9] | [10] | [19] | [20]
inactive: all other assays above

O=C1OC(O)C(C(Cl)Cl)=C1Cl (stereo not drawn)
active: [1] 63 µM | [2] 25.1 µM | [15] 44.6 µM
not listed: [8] | [9] | [12] | [14] | [18] | [20]
inactive: all other assays above

CC(=O)N(CC(O)CN(C(C)=O)c1c(I)c(C(=O)NCC(O)CO)c(I)c(C(=O)NCC(O)CO)c1I)c1c(I)c(C(=O)NCC(O)CO)c(I)c(C(=O)NCC(O)CO)c1I (stereo not drawn)
not listed: [8] | [10] | [20]
inactive: all other assays above

O=C(NC(Cc1cc(=O)[nH]c2ccccc12)C(=O)O)c1ccc(Cl)cc1 (stereo not drawn)
not listed: [8] | [10] | [20]
inactive: all other assays above

CCCCCCCCC(=O)Cl
not listed: [8] | [14] | [20]
inactive: all other assays above

OCC(CBr)(CBr)CBr
not listed: [7]
inactive: all other assays above

Cc1nc(-c2ccc(Cl)cc2)oc1COC(C)(C)C(=O)O
not listed: [8] | [14] | [15] | [16] | [20]
inactive: all other assays above

C/C=C(/C(=C/C)c1ccc(O)cc1)c1ccc(O)cc1
active: [1] 15 µM
not listed: [9] | [10] | [11] | [12] | [14] | [19] | [20]
inactive: all other assays above

OCC(F)(F)F
active: [20] 38.3 µM
not listed: [7]
inactive: all other assays above
